This excerpt belongs to a sample that is enriched for hits.
Dicer processing = blocks human Dicer maturation of pre-miR-21; Q9UPY3; z-score at 25 µM; AID 1347074; hit rate 6% among 47,000; cat-ELCCA pre-miR-21 Dicer processing, chemiluminescence; hits give high values; in the data active = z-score above about 3, passing the limit was not always enough;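 note: plate controls were vehicle for no effect and no enzyme for full effect; higher signal means more uncleaved substrate so more Dicer inhibition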
* hit, by the source's call.

SMILES | Dicer processing
CCOCCOC(=O)C1=C(C)NC2=C(C(=O)CC(c3ccccc3)C2)C1c1ccccc1OCC (stereo not given) | 2.6
COC(=O)CC(=O)NC(CSC(=O)Nc1ccc(SC(F)(F)F)cc1)C(=O)OC (stereo not given) | -1.3
CCOC(=O)C1=C(N)n2c(s/c(=C\c3ccc(OC)cc3)c2=O)=CC1c1ccc(OC)cc1 (stereo not given) | 1.2
CCCOc1ccc(C2c3c(oc4ccccc4c3=O)C(=O)N2c2nnc(C)s2)cc1OCC (stereo not given) | -0.5
Nc1cc(=O)nc(SCc2ccccc2)n1-c1ccc(F)cc1 | 1.3
CCC(=O)Oc1ccc2c(=O)c(Oc3ccccc3Br)coc2c1 | 4.3*
CC(=O)Nc1ccc(S(=O)(=O)Oc2ccccc2Cl)cc1 | -1.1
Cc1cc(C)c(Nc2nnns2)c(C)c1 | -2.2
CSc1nc(C)nc(Sc2cccc(C(F)(F)F)c2)c1C#N | -1.8
CN(CCOC(=O)c1cccs1)C(C)(C)C | 0.76
CCOc1ccc(C2C(C(=O)c3ccc(C)cc3)=C(C(=O)OC)Nc3nnnn32)cc1 (stereo not given) | 1.5
O=C(Nc1ccc(Cl)cc1)N1CCCc2ccccc21 | 4.3*
O=C(Nc1nc(-c2ccccc2)cs1)c1ccc(Cl)cc1 | 2.2
N#C/C(=C\C=C\c1ccccc1)C(N)=S | -1.9
Cc1cccc(C)c1OCCCc1c(C)n[nH]c1C | -0.53
CC(C)OC(=O)CSc1nnc(-c2ccc(Br)cc2)o1 | 0.88
O=C(Nc1cscc1S(=O)(=O)c1ccc(Cl)cc1)C(Cl)(Cl)Cl | -1.4
c1ccc(C[C@H]2COC(C3=N[C@H](Cc4ccccc4)CO3)=N2)cc1 | -0.56
CC(C)(C)NS(=O)(=O)c1cc2c(c([N+](=O)[O-])c1)-c1c(cc(S(=O)(=O)NC(C)(C)C)cc1[N+](=O)[O-])C2=O | 0.3
O=C(Nc1ccc2oc(-c3cccc(F)c3)nc2c1)c1ccc([N+](=O)[O-])o1 | 0.94
O=C(O)c1cc2nc(-c3ccc4c(c3)OCO4)cc(C(F)(F)F)n2n1 | -2
CCOc1ccc(/C(O)=C2\C(=O)C(=O)N(c3nccs3)C2c2ccc(OC)c(OC)c2)cc1 (stereo not given) | 3.6*
Cc1ccc2c(c1)C(O)(CC(=O)c1ccc3c(c1)CCCC3)C(=O)N2 (stereo not given) | 0.02
CN(C)S(=O)(=O)Oc1ccc(-c2noc(-c3ccc(Oc4cc(Cl)cc(Cl)c4)o3)n2)cc1 | -0.42
CCCOc1ccc(C2c3c(oc4ccccc4c3=O)C(=O)N2c2ccc(C)cn2)cc1 (stereo not given) | 2.5
SMILES | Dicer processing
Cc1ccc(C(=O)Nc2cnc3sc(C(C)C)nn3c2=O)cc1 | -0.49
Cc1cc(C)c(N2C(N)=NC(N)=NC2(C)C)c(C)c1 | 0.39
COc1ccc(OC(C)C(=O)Nc2ncn[nH]2)cc1 (stereo not given) | 0.52
COC(=O)c1c(OC)ccc(N=CNO)c1OC | -0.69
CC1=C(C(=O)OCCc2ccccc2)C(c2ccccn2)C2=C(CCCC2=O)N1 (stereo not given) | 1.4
CCN(CC)C(=S)NC(=S)c1ccc(C)cc1 | 16*
c1ccc2c(-c3nnc(-c4ccc5nccnc5c4)o3)cccc2c1 | 0.11
CC(=Nc1ccc(Cl)cc1)c1ccsc1 | 0.26
CCOC(=O)C1CCN(C(=O)N2c3ccccc3Sc3ccccc32)CC1 | 4.8*
COc1ccccc1-n1c(C)c(C(=O)O)c2cc(OC)c3ccccc3c21 | 4.6*
O=C(Nc1ccc2c(c1)OCCO2)c1cc2ccccc2o1 | 0.46
CC(C)N=C(C(=O)NC(C)C)C(F)(F)F | 0.51
CCOC(=O)c1c(NC(=O)c2ccncc2)sc2c1CCC(C(C)(C)C)C2 (stereo not given) | 1.5
CN(C(=O)Nc1ccccc1)n1cnc2ccsc2c1=O | 5.4*
CCCCC(=O)Nc1sc2c(c1C(N)=O)CCCC2 | -0.97
O=[N+]([O-])/C=C/c1cc2sccc2s1 | 0.59
CC1=C(C(=O)OCc2ccccc2)C(c2cccs2)C2=C(CC(C)(C)CC2=O)N1 (stereo not given) | 0.85
Cc1ccc(S(=O)(=O)Nc2n[nH]c(-c3ccc(C(C)(C)C)cc3)c2Br)cc1 | -6
CC1CN(C2CCN(Cc3ccccc3Br)CC2)CC(C)O1 (stereo not given) | -0.06
Cn1c(=O)c2c(nc(NCc3ccccc3)n2Cc2ccccc2)n(C)c1=O | 1.2
Cc1cc(Oc2nc3c(c(=O)n(C)c(=O)n3C)n2C)cc(C)c1Cl | 3.8*
O=S(=O)(c1ccc(Cl)cc1)c1nc(-c2cccs2)oc1N1CCOCC1 | -1.2
O=C(On1c(-c2ccccc2)nc2ccccc2c1=O)c1ccc(F)cc1 | 0.38
COC(=O)C1=C(C)NC2=C(C(=O)CCC2)C1c1ccc(-c2cccs2)s1 (stereo not given) | 2.6
Cc1ccc(-c2nnc3c4ccccc4c(C)nn23)cc1S(=O)(=O)N1CCCC1 | 3.2*
SMILES | Dicer processing
Cn1c(=O)n(C)c2cc(S(=O)(=O)Nc3ccc(C(=O)O)cc3)ccc21 | 0.33
CCOC(=O)c1ccc2[nH]cc(C(=O)OCC)c(=O)c2c1 | -0.16
CCOC(=O)C(C(=O)Nc1ccccc1)[N+](=O)[O-] (stereo not given) | -1.2
Cc1c(Cl)cccc1Nc1n[nH]c(=S)s1 | 0.45
CCCCOC(=O)Oc1ccc2c(=O)c(Oc3ccc(C)cc3)coc2c1 | 3.5*
O=S1(=O)CC2SC(=S)N(c3cccc(O)c3)C2C1 (stereo not given) | 0.2
Cc1c(C)c(C)c2[nH]c(-c3ccc4c(c3)OCO4)nc2c1C | 0.22

High-throughput results as filed in PubChem.
